Screens (PubChem)
Tau fluor counter – counter-screen for tau fibril formation inhibitors; actives 0.93% (n = 280,000); tau K18 P301L Alexa594 fluorescence, heparin fibrillization; AID 1463; Potency, µM (top dose mostly 57.7 µM), for inactives: at the highest dose activity change, negative = decrease; also: nearly all actives have a fitted effect of over 55% in size
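Human tau K18 P301L (15 uM unlabeled, 0.24 uM Alexa 594-labeled) in 100 mM sodium acetate pH 7 with 20 uM heparin, 6 hr at 37 C. ThT 30 uM added, 1 hr ambient; Alexa 594 FP and total fluorescence read at 555/632 nm.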
RORg inh – blocks mouse ROR gamma transcriptional activity; P51450; Drosophila S2 Gal4-RORgamma UAS-luciferase reporter, 20 h; Potency, µM (series often up to 53.6 µM), for the others: at the top dose activity change, negative = inhibition, usual class: inhibitors; actives 5.4% (n = 310,000); AID 2551; also: nearly all actives have a fitted effect of over 60% in size
Target sequence (P51450 whole entry, looked up, the tested form may be a part): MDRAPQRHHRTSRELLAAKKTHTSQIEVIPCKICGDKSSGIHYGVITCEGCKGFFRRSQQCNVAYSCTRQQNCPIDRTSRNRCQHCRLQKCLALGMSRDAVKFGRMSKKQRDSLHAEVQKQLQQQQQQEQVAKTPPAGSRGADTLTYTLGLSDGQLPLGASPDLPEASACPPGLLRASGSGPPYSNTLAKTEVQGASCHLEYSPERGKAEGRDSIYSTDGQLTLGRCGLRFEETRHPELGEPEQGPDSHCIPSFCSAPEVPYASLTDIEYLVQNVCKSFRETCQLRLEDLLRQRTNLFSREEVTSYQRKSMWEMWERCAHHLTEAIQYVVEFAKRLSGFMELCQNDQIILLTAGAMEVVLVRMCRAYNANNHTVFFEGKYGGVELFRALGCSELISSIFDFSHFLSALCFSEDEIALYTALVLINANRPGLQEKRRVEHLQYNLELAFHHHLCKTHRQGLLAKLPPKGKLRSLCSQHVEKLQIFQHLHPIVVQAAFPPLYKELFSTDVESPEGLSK
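Using a luciferase readout, inhibitors were identified by reduced reporter activity in Drosophila cells coexpressing a copper-inducible Gal4–ROR gamma fusion and UAS-driven Photinus luciferase, incubated 20 hr after 700 uM copper sulfate.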
Gal4-VP16 FLuc – Gal4-VP16 reporter inhibition counter-screen | Drosophila S2 Gal4-VP16 UAS-luciferase, luminescence, 20 h | Potency, µM (series often up to 53.6 µM), for inactives: top-dose activity, negative = inhibition, usual class: inhibitors | actives 3.5% (n = 310,000) | AID 2546;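 also: Gal4-VP16 expression switched on by copper sulfate through the metallothionein promoter; nearly all actives have a fitted effect of over 50% in size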
Tau FP inhib – blocks human tau fibril formation measured by polarization; actives 0.39% (n = 280,000); K18 P301L tau heparin fibrillization, Alexa594 FP, 6 h; Potency, µM (series often up to 57.7 µM), without a hit: top-dose activity, negative = inhibition, usual class: inhibitors; P10636; also: nearly all actives have a fitted effect of over 55% in size
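Steps: dispense K18 P301L tau (15 uM plus 0.24 uM Alexa 594 tracer, final) in pH 7 sodium acetate; add compound; add heparin (20 uM final); incubate 6 hr, 37 C; add ThT (30 uM final); after 1 hr ambient, read FP.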
Tau ThT inhib – inhibitors of human tau fibril formation, thioflavin T binding | P10636 | AID 1460 | recombinant tau K18 P301L (four-repeat tau fragment), heparin-induced fibrillization, ThT fluorescence | actives 2.1% (n = 270,000) | Potency, µM (doses to about 57.4 µM), inactives show top-dose activity, negative = inhibition, usual class: inhibitors; also: nearly all actives have a fitted effect of over 55% in size
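In this qHTS, human K18 P301L tau is incubated with compound and heparin for 6 hr at 37 C, and Thioflavin T fluorescence then reports fibril load.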
Numbers without * were called inactive; [ ] = remark or other dose. This is a sample that favours compounds with a hit; in the whole collection about 7.3% have one here. Calls follow the shape of the dose curve; as a rule, active = well fitted curve in the direction sought with a large enough effect; inconclusive = small, poorly fitted or top-dose-only effect, or another doubt; inactive = no such curve, though single readings can be large; an effect the other way counts as inactive or inconclusive. % is scaled to controls: 0 for no effect and ±100 for the full control effect; potency is read from the fitted curve at half-maximal effect.

Screening Cc1c2cnn(-c3ccccc3)c(=O)c2c(C)n1CC(=O)NCc1ccccc1Br returned Tau fluor counter -8%, Tau FP inhib -2% and Tau ThT inhib 4%.
`C/C(CC(=O)N1CCCC1)=N\NC(=O)c1cc2ccccc2cc1O` gave Tau fluor counter inconclusive, RORg inh 6.3µM*, Gal4-VP16 FLuc inconclusive, Tau FP inhib -15% and Tau ThT inhib 13µM*.
For O=C(Nc1ncccn1)c1ccc(Cl)c([N+](=O)[O-])c1 the results were RORg inh inconclusive and Gal4-VP16 FLuc 4%.
Cc1ccc(OCC(=O)Nn2c(C)nc3ccccc3c2=O)c(C(C)C)c1 was read as Tau fluor counter 2%, RORg inh -19%, Gal4-VP16 FLuc 22µM*, Tau FP inhib 2% and Tau ThT inhib 5%.
`COc1ccc(NC(=O)CN2C(=O)CSc3ccc(S(=O)(=O)N(C)C)cc32)cc1OC` gave Tau fluor counter -1%, Tau FP inhib 6% and Tau ThT inhib 1%.
`Cc1nc(SCC(=O)Nc2nc3ccccc3s2)c(C#N)c(C)c1C` gave Tau fluor counter -13%, RORg inh 0.35µM*, Gal4-VP16 FLuc inconclusive, Tau FP inhib -18% and Tau ThT inhib 1%.
Screening CC(=O)Nc1ccc(N=NN2CCOCC2)cc1 returned Tau fluor counter -27%, RORg inh 14%, Gal4-VP16 FLuc inconclusive, Tau FP inhib -11% and Tau ThT inhib 10µM*.
For Cc1n[nH]c(C)c1Cc1c(F)cccc1Cl the results were Tau fluor counter -7%, RORg inh 16µM*, Gal4-VP16 FLuc -9% and Tau FP inhib -6%.
Screening CCC(C(=O)OC)n1cnc2c(nnn2-c2ccc(F)cc2)c1=O (configuration not stated) returned RORg inh -17% and Gal4-VP16 FLuc -11%.
`Cc1cccc(NC(=O)c2cc(S(=O)(=O)NCCc3ccccc3)ccc2F)c1C` gave Tau fluor counter -8%, Tau FP inhib -7% and Tau ThT inhib 3%.
Screening COc1ccc(C(=O)Nc2cc(C)nn2-c2nc3ccccc3[nH]2)c(OC)c1 returned Tau fluor counter inconclusive, RORg inh 2.2µM*, Gal4-VP16 FLuc 4µM*, Tau FP inhib inconclusive and Tau ThT inhib -16%.
COc1ccc(Oc2nc(-c3ccccn3)ncc2OC)cc1 was read as Tau fluor counter -6%, RORg inh 7.1µM*, Gal4-VP16 FLuc -20%, Tau FP inhib 3% and Tau ThT inhib -9%.
`c1ccc(CCCNc2ncnc3nc[nH]c23)cc1` gave Tau fluor counter -4%, RORg inh 2%, Gal4-VP16 FLuc 2%, Tau FP inhib 6% and Tau ThT inhib -4%.
For O=C(NC(=S)NCc1cccnc1)c1ccc([N+](=O)[O-])cc1 the results were Tau fluor counter -9%, RORg inh 8.9µM*, Gal4-VP16 FLuc inconclusive, Tau FP inhib -4% and Tau ThT inhib -8%.
Screening Cc1ccc(NC(=O)Cn2ccn(-c3ccc(F)c(F)c3)c(=O)c2=O)cc1C returned Tau fluor counter 3%, Tau FP inhib 8% and Tau ThT inhib inconclusive.
For O=C(O)c1ccc(CO)o1 the results were RORg inh 11% and Gal4-VP16 FLuc -8%.
COc1ccc(-c2nc3ccccn3c2NCc2ccc3c(c2)OCO3)cc1 was read as Tau fluor counter inconclusive, RORg inh inconclusive, Gal4-VP16 FLuc -23%, Tau FP inhib inconclusive and Tau ThT inhib inconclusive.
`CCC(C)NC(=S)Nc1ccccc1` (configuration not stated) gave Tau fluor counter -14%, RORg inh 5.6µM*, Gal4-VP16 FLuc inconclusive, Tau FP inhib 1% and Tau ThT inhib -10%.
Screening COCCN1CCN(C(=O)c2ccc3nc(Cc4ccc(OC)c(OC)c4)oc3c2)CC1 returned RORg inh inconclusive and Gal4-VP16 FLuc 7.1µM*.
`Cc1cc(C)n(CC2CC(=O)N(c3ccc(F)c(Cl)c3)C2=O)n1` (configuration not stated) gave Tau fluor counter -8%, RORg inh 14µM*, Gal4-VP16 FLuc 4%, Tau FP inhib 1% and Tau ThT inhib -1%.
